# Laboratory results from PubChem BioAssay AID720507 (National Center for Advancing Translational Sciences (NCATS), 2013).
# The whole screen tested about 2,300 compounds, of which about 140 (6.1%) were called active. About 18% were inconclusive and are not listed. A selection follows. Values without a mark were called inactive. Calls follow the shape of the dose curve; as a rule, active = well fitted activation curve with a large enough effect; inconclusive = small, poorly fitted or top-dose-only effect; inactive = flat fitted curve, though single readings scatter.
# Target: D(2) dopamine receptor (Homo sapiens) (UniProt P14416)
# Test: qHTS of D3 Dopamine Receptor Agonist: D2 Dopamine Receptor B-arrestin Agonist Counterscreen; also: nearly all actives have a fitted effect of over 70% in size; as to activation: % of control where 0% means no effect
# Settings: DiscoveRx PathHunter D2 beta-arrestin, luminescence, 90 min; series mostly up to 76.9 µM; activation: at the top concentration
# Source text: D3 DARs represent a very important target for the treatment of several neuropsychiatric disorders. Indeed, one of the most promising therapeutic applications for the D3 DAR is in the area of addiction and related disorders. […] These findings have been observed with a number of addictive substances including cocaine, amphetamine, nicotine, and alcohol. […] Increased D3 DAR activity can thus lead to neuroprotective and neurorestorative actions in the CNS. […] This assay is used to profile the activity of the identified D3 dopamine receptor agonist against the D2 dopamine receptor. Greater than 10% of the maximum dopamine agonist response is desired for this assay. NIH Molecular Libraries Probe Production Centers Network [MLPCN] NIH Chemical Genomics Center [NCGC] MLPCN Grant: NS064831 Assay Submitter (PI): David Sibley
# DiscoveRx D2 cells were thawed from frozen stock and seeded at 2,100 cells/ 3 uL/well media (DiscoveRx Plating Reagent 2) with MultiDrop Combi dispenser (Thermo Scientific, Logan, UT) onto white tissue culture treated 1536-well Aurora plates (Brooks Automation, Chelmsford, MA) and allowed to attach overnight at 37 deg C, 5% CO2. Next, 23 nL/well of compound solutions in DMSO were added with a pintool transfer (Kalypsis, San Diego, CA). […] The rest of the plate was dispensed with buffer only, 1 uL/well as well. The cells were stimulated by compounds or dopamine control for 90 minutes at 37 deg C, 5% CO2, after which 1.5 ul/well of DiscoveRx detection reagent was added with BioRAPTR FRD dispenser. The detection reagent was prepared by mixing of Galacton Star Substrate, Emerald II solution and PathHunter buffer (supplied by the assay kit) together at 1:5:19 proportion accordingly just prior to dispensing. The plates were incubated at ambient temperature for 1 hour and then the luminescent signal was read on ViewLux plate reader (PerkinElmer, Waltham, MA).
# Potency is read from the fitted curve at half-maximal effect.
# D(2) dopamine receptor (Homo sapiens), sequence (P14416 whole entry, looked up): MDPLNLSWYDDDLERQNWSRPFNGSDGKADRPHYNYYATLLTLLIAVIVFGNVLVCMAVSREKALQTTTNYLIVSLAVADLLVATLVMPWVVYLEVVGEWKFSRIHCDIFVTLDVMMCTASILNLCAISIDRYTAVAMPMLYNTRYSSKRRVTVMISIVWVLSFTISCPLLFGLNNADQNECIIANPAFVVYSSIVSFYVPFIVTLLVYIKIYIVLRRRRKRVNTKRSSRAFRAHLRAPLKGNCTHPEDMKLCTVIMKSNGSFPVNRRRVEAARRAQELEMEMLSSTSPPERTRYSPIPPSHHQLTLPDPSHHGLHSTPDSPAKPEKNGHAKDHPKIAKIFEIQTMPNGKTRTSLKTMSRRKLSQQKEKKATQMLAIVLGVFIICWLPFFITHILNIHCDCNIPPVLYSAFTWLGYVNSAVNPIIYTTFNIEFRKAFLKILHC
Compound,activation [%],Potency
CCn1cc(C(=O)N2CCN(Cc3ccc4c(c3)OCO4)CC2)c2cc(OC)c(OC)cc2c1=O,18.8,
CC(OC(=O)/C=C/c1ccccc1)C(=O)NC1CCCCC1C (configuration not stated),2.72,
OCC1(Cc2ccccc2)CCN(Cc2cc3ccccc3o2)CC1,,25.1 µM (active)
O=C1c2ccccc2S(=O)(=O)N1CC(O)Cn1c2ccccc2c2ccccc21 (configuration not stated),6.97,
CCCN1CC=C2C(C#N)=C(N)C(C#N)(C#N)C(c3cc(OC)ccc3OC)C2C1 (configuration not stated),-1.56,
O=C(CCN1CCN(C/C=C/c2ccccc2)CC1)Nc1ccccc1Cl,18.6,
CC(=O)OC(C)C[N+](C)(C)C (configuration not stated),-1.97,
CC(C)(C)C(=O)OCc1nc(-c2ccc(O)c(O)c2)cs1,,28.2 µM (active)
CS/C(=C\C(=O)c1ccco1)Nc1ccccc1Cl,6.85,
CCC(=O)Nc1ccc2c(c1)nc(CCN1CCN(c3ccccn3)CC1)n2C,26.1,
O=C(c1c(F)cccc1F)N1CCN(S(=O)(=O)c2ccc3c(c2)OCCO3)CC1,2.32,
O=C(COc1coc(CN2CCN(c3ccccc3)CC2)cc1=O)Nc1ccccc1F,18.8,
CCC(=O)c1ccc(OCC(=O)Nc2ccc(N3CCCCC3)cc2)cc1,-0.473,
OC(COCc1ccco1)CN1CCN(c2ccccc2)CC1 (configuration not stated),18.6,
CC[C@H](C)C(=O)N[C@H]1CCCN1C(=O)/C=C/c1ccccc1,-0.497,
Cn1c(C(=O)NCCCN2CCN(c3cccc(Cl)c3)CC2)cc2c(=O)n(C)c3ccccc3c21,9.01,
COc1ccc([C@H]2CC(=O)C=C(c3ccc(CO)cc3)C2)cc1,1.16,
COc1ccc(CC(NC(C)=O)C(=O)N2CCN(C(=O)Nc3cccc(Cl)c3)CC2)cc1OC (configuration not stated),-3.65,
COc1cc(OC)c(-n2cc(-c3ccc(Cl)cc3)[nH]c2=O)cc1Cl,-7.23,
CCC(=O)Nc1ccc(C(=O)N2CCN(C(=O)c3ccco3)CC2)cc1,-1.66,
Cc1cccc(C)c1NC(=O)CNC(=O)c1ccc2c(c1)OCCO2,-1.89,
COc1ccc(C2NC(=O)C(=O)/C2=C(\O)c2ccc(Cl)cc2)cc1OC (configuration not stated),-3.12,
O=C(Nc1cccnc1Cl)c1cc(-c2cccc(Cl)c2)on1,-2.13,
O=C1CC[C@H](O)CCN1[C@H](CSc1ccc(Br)cc1)Cc1ccccc1,0.237,
O=C(CN1CCN(S(=O)(=O)c2cc(Cl)ccc2Cl)CC1)c1ccc(O)c(O)c1,13.6,

Compound,activation [%],Potency
Nc1nonc1-n1nnc(C(=O)N/N=C/c2ccc(Cl)cc2)c1-c1ccc2c(c1)OCO2,13.9,
CCn1c(=O)n(CC)c2cc(N3CCCC3)c(NC(=O)c3ccccc3Br)cc21,2.89,
Cn1c(=O)c(=O)n(C)c2cc(S(=O)(=O)NCCN3CCN(c4ccccc4F)CC3)ccc21,21.6,
O=C(NC(=O)c1ccccc1)Nc1ccccc1O,3.31,
Cc1ccccc1OCC(O)CN1CCN(c2ccccn2)CC1 (configuration not stated),7.71,
O=C(OCc1nc2ccccc2[nH]1)C1CCCCC1,10.5,
CN(C)CCOC(=O)C(c1ccccc1)C1(O)CCCC1 (configuration not stated),-3.98,
O=C(c1ccco1)N1CCN(Cc2cccc(C(F)(F)F)c2)CC1,,31.6 µM (active)
O=c1oc(-c2ccccc2NS(=O)(=O)c2ccc(Cl)cc2)nc2ccccc12,-0.237,
COc1cccc(NC(=O)C2CCCN(c3ncnc4c3nc3n4CCCCC3)C2)c1 (configuration not stated),-3.08,
O=C(c1ccc2c(c1)OCCO2)C1CCN(S(=O)(=O)c2cccc(F)c2)CC1,1.28,
COc1ccc(NC(C)=O)cc1NC(=O)CN1CCN(c2ccccn2)CC1,11.8,
COC(c1ccccc1)c1nnc(CCC(=O)N2CCN(CCOc3ccccc3)CC2)o1 (configuration not stated),13.2,
CC(C)(C)n1ncc2c(=O)n(Cc3c(Cl)cccc3Br)cnc21,6.34,
NS(=O)(=O)c1ccc(CCNC(=O)NC2CCCCC2)cc1,-4.01,
CN1CCN(S(=O)(=O)c2cccc(C(=O)Nc3sccc3C#N)c2)CC1,-0.355,
O=C1c2cccc3cccc(c23)N1CN1CCN(c2ccccn2)CC1,21.1,
CC(C)c1ccc2c(c1)c(SC(C)(C)C)c(CC(C)(C)C(=O)O)n2Cc1ccc(Cl)cc1,11.4,
O=C(O[C@H]1[C@H](Cc2ccccc2)NS(=O)(=O)[C@H]2C[C@@H]3C=C[C@]12O3)c1ccc([N+](=O)[O-])cc1,-0.26,
O=C(CN1CCN(c2ncccn2)CC1)Nc1ccccc1C(F)(F)F,17.1,
Cc1n[nH]c(C)c1S(=O)(=O)N1CCCC(C(=O)NCC2COc3ccccc3O2)C1 (configuration not stated),0.0237,
Cc1cc(C)n2nc(C(=O)N3CCN(Cc4ccc5c(c4)OCO5)CC3)nc2n1,10.6,
Cc1c(CN2CC[C@@H](N3CCN(c4ccccn4)CC3)[C@H](O)C2)[nH]c2ccc(F)cc12,,28.2 µM (active)
O=C(Nc1ccc(F)cc1F)N1CCCN(CCOc2ccccc2)CC1,3.92,
O=C1C=C(c2cccc(Br)c2)C[C@@H](c2ccc(F)cc2)C1,-3.31,

Compound,activation [%],Potency
OCC[C@H]1C[C@H](O)[C@@H](O)[C@]2(Cc3ccccc3CO2)O1,-1.68,
Cc1ccccc1Nc1nc(N)nc(CN2CCN(c3ccccn3)CC2)n1,-0.216,
CCN(CCCNC(=O)c1ccc2c(c1)NC(=O)CN2C)c1cccc(C)c1,9.85,
O=C(CC1NCCc2ccccc21)Nc1cccc(Cl)c1 (configuration not stated),-6.22,
CCC(CC)NC(=O)/C=C/c1cccc([N+](=O)[O-])c1,-0.402,
CC(=C1C(=O)c2ccccc2C1=O)N1CCN(c2ccccn2)CC1,24.7,
CN1CCC(CN)(N2CCN(c3ccccc3)CC2)CC1,11.1,
COc1ccc(N2CCN(Cc3cc(=O)oc4ccc5ccccc5c34)CC2)cc1,3.24,
OC(COc1ccc2c(c1)CCC2)CN1CCN(c2cccc(Cl)c2)CC1 (configuration not stated),27.5,
O=C(Cc1csc(Nc2nc(=S)[nH]c3ccccc23)n1)NCCCN1CCN(c2cccc(Cl)c2)CC1,-1.51,
Cc1cnc(C(=O)N2CCCC(N3CCN(c4ccccc4F)CC3)C2)cn1 (configuration not stated),21.8,
CCCN(CC(=O)Nc1ccccc1C)C(=O)c1ccc2[nH]c3c(c2c1)CC(C)CC3 (configuration not stated),2.25,
O=S(=O)(c1ccc(F)cc1)N1CC=C(c2ccccc2)CC1,1.2,
c1ccc(-c2cnc(CN3CCN(c4ccccc4)CC3)o2)cc1,9.03,
CN(CCO)S(=O)(=O)c1ccc2c(c1)C(=O)c1cc(S(=O)(=O)N(C)CCO)ccc1-2,-1.49,
O=C(C1CC(=O)N(c2ccc(F)cc2)C1)N1CCN(c2ccccc2)CC1 (configuration not stated),-2.2,
Cc1ccc(S(=O)(=O)N2CC(O)C[C@H]2C(=O)OCC(=O)Nc2ccc(N3CCOCC3)cc2)cc1C (some centres not stated),-1.51,
CNCC(O)c1ccc(O)c(O)c1 (configuration not stated),,17.8 µM (active)
CC(C)c1ccc(OCC(O)CN2CCN(c3ccccn3)CC2)cc1 (configuration not stated),,39.8 µM (active)
O=c1cc(CCl)nc2scc(-c3ccccc3)n12,-4.57,
O=C(CCCn1c(=O)[nH]c2cc(Cl)ccc2c1=O)NCCN1CCN(c2ccccc2)CC1,10.7,
CCCCC(=O)NNC(=S)NC(=O)C(c1ccccc1)c1ccccc1,-7.08,
O=C(Nc1cccc(-c2nc3ccccc3[nH]2)c1)c1ccc(C(=O)Nc2cccc(-c3nc4ccccc4[nH]3)c2)cc1,4.47,
Cc1cc(C(=O)NNC(=O)c2ccccc2O)c(C)o1,-1.85,
COc1ccc([C@H]2CC(=O)C=C(c3ccc(OC(F)(F)F)cc3)C2)cc1OC,20.6,

Compound,activation [%],Potency
Cc1c(CC(=O)N2CCN(C(=O)C3COc4ccccc4O3)CC2)c(=O)oc2c(O)c(O)ccc12 (configuration not stated),,31.6 µM (active)
CC(C)CCN1CCN(Cc2cn[nH]c2C2CCCCC2)CC1CCO (configuration not stated),3.55,
CNC(=O)NC(=O)C(C)N1CCN(C/C=C/c2ccccc2)CC1 (configuration not stated),5.3,
O=C(NC1CCCCC1)c1ccc2c(=O)n(CC3CCCO3)c(=O)[nH]c2c1 (configuration not stated),10.1,
COc1ccc(S(=O)(=O)N2CCSCC2)cc1,-3.27,
NS(=O)(=O)c1ccc(CCNS(=O)(=O)c2cccc3cccnc23)cc1,-1.71,
CCOC(=O)[C@H]1[C@H]2COc3ccc(C)cc3[C@@H]2N2C(=O)CN(Cc3ccc(F)cc3)C(=O)[C@@]12C,5.21,
Cc1c(C(=O)Nc2cccc(-c3nnc4n3CCCCC4)c2)oc2ccccc12,-2.93,
O=C(CCN1CCN(c2ccccc2)CC1)NNC(=S)Nc1ccccc1,25.2,
CC(CCc1ccccc1)NCC(O)c1cccc([N+](=O)[O-])c1 (configuration not stated),11.9,
CC(=O)Nc1ccc(OCC(O)CN2CCN(c3ccccc3Cl)CC2)cc1 (configuration not stated),18.5,
O=C(CSC1CC(=O)N(CCc2ccccc2)C1=O)Nc1ccc(Cl)cc1 (configuration not stated),5.18,
Cc1cccc(OCC(=O)NCC(=O)N/N=C/c2ccc(N(C)C)cc2)c1,-2.06,
Cc1ccc(O)c(-c2cc(C(=O)Nc3c(C)n(C)n(-c4ccccc4)c3=O)[nH]n2)c1,-2.19,
O=C(c1ccccc1)c1ccc(OCC(O)CN2CCCC2)cc1 (configuration not stated),-1.06,
O=C(CCn1c(=O)[nH]c2ccccc2c1=O)NCCCN1CCN(c2cccc(Cl)c2)CC1,12.8,
Cc1cc(C)c(/C=C2\C(=O)Nc3ccccc32)[nH]1,-6.49,
Cc1ccc(CN2CCN(c3ncccn3)CC2)c(C)c1,,50.1 µM (active)
O=C(CN1CCN(c2ccccn2)CC1)NC1CCCCC1,8.31,
CC1(C)CC(=O)C=C(c2ccc3ncccc3c2)C1,-1.87,
C/C(=N\NC(=S)NC1CCCCC1)c1ccc(C)o1,17.6,
CC(=O)C[C@@H](O)CC(=O)[C@H]1OC(=O)CCCCCCc2ccccc21,-0.828,
